High-throughput results deposited in PubChem BioAssay by several laboratories.
MEX-5 binding = C. elegans MEX-5 TCR-2 RNA binding activity; Q9XUB2; MEX-5/FITC-TCR2 RNA binding, fluorescence polarization; hits give low values; activity score (negative = inhibition of binding), % at 10 µM; 0.38% of 300,000 active; AID 1832;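 active = inhibition past about -25% in most replicates, and total fluorescence under double the plate's negative control median, limit read from the data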
E coli Lon inh = inhibits E. coli Lon protease; 0.42% of 360,000 active; AID 602123; purified E. coli Lon protease, fluorescence polarization; P0A9M0; inhibition, % at 7.94 µM; in the data active = inhibition above about 13%, passing the limit was not always enough
Bcl-xL primary = blocks human Bcl-xL binding to Bim BH3 peptide. Q07817. GST-Bcl-xL / FITC-Bim BH3 peptide fluorescence polarization. inhibition, % at 10.9 µM. 0.7% of 320,000 active;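 active = inhibition above the mean of all tested compounds plus 3 SD, cutoff set per campaign, cut at about 30% in these data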;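 also: inhibitors lower millipolarization by displacing the labeled peptide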
Keap1 Nrf2 FP = inhibitors of human Keap1-Nrf2 protein-protein interaction. Q14145. Keap1 Kelch-Nrf2 peptide fluorescence polarization, 1536-well. inhibition, % at 9.4 µM. 0.15% of 340,000 active. AID 504523; in the data active = inhibition above about 12%;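 also: human Keap1 Kelch domain with fluorescein labeled Nrf2 9mer peptide probe; higher means more block of Keap1 binding to Nrf2 peptide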
Target sequence (Q14145 whole entry, looked up, the tested form may be a part): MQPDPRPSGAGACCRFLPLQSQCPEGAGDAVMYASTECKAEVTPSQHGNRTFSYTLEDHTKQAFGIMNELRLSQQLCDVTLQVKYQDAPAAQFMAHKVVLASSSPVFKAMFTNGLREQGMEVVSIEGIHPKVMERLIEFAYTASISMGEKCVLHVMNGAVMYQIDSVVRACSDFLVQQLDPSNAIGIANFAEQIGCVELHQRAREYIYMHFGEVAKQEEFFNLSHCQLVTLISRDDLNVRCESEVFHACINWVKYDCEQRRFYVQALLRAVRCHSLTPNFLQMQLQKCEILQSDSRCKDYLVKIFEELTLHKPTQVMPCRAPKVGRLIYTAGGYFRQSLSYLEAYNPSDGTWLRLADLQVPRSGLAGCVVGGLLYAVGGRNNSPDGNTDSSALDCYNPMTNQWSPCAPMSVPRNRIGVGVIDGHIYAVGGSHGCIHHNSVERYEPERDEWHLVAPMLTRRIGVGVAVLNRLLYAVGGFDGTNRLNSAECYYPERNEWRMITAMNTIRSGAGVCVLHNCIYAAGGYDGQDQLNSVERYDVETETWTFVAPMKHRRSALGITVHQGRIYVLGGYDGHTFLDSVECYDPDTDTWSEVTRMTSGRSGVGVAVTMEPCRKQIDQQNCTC
GLD-1 RNA inh = GLD-1-TGE RNA interaction inhibition (C. elegans). Q17339. purified GLD-1 + fluorescein TGE RNA, fluorescence polarization. 0.44% of 320,000 active. inhibition, % at 5.96 µM;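 active = percent inhibition above a per-plate cutoff, the plate mean of test compounds plus 3 SD, cut at about 30% in these data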
LANA DNA inh = blocks KSHV LANA C-terminal domain binding to DNA | MBP-C-LANA/FAM-LBS DNA binding, fluorescence polarization | inhibition, % at 9 µM | 0.078% of 340,000 active | AID 504423;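 active = highest replicate inhibition at or above 60% at 9 µM, even if other replicates fall short; inactive = all replicates below 60% inhibition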
GLD-1 TGE cf = confirmation of C. elegans GLD-1 TGE RNA binding inhibitors; GLD-1/FL-TGE RNA fluorescence polarization, biochemical; AID 2459; inhibition, % at 5.96 µM; 10% of 550 active; shares compounds with GLD-1 RNA inh;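 active = average inhibition across triplicates above the hit cutoff set in the primary screen, cut at about 32% in these data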
Hits are given with their value; 0 = inactive; ? = inconclusive; - = no result given. Sampled rows, rich in hits. Any-hit rate of the full collection: about 1.2%.

SMILES | MEX-5 binding | E coli Lon inh | Bcl-xL primary | Keap1 Nrf2 FP | GLD-1 RNA inh | LANA DNA inh | GLD-1 TGE cf
Cc1ccc(S(=O)(=O)N2CCOCC2)cc1C(=O)O | 0 | 0 | 0 | 0 | 0 | 0 | -
Nc1cccc2c1C(=O)N(C(=O)c1cccc(S(=O)(=O)N3CCCCCC3)c1)C2=O | 0 | 0 | 0 | 0 | 38 | 0 | 0
O=C(NCCc1ccc(Cl)cc1)c1cc(-c2ccccn2)nc2ccccc12 | 0 | 0 | 0 | 0 | 0 | 0 | -
Cc1cnc(C(=O)Nc2ccccc2-c2ccc(C)o2)cn1 | 0 | 0 | 36 | 0 | 42 | 0 | 0
Cc1ccc2cc(CN(CCO)Cc3nnnn3Cc3ccc(F)cc3)c(=O)[nH]c2c1 | 0 | 0 | 0 | 0 | 0 | 0 | -
O=C(NCCCO)c1ccc2nc(-c3ccco3)c(-c3ccco3)nc2c1 | - | 0 | - | 0 | - | 68.2 | -
CCN1C/C(=C/c2cccs2)c2nc3ccccc3c(C(=O)O)c2C1 | -27.0 | 0 | 32.5 | 0 | 35.2 | 0 | 34.4
Cc1ccc(NC(=O)/C(=C\c2cccnc2)NC(=O)c2ccco2)cc1 | 0 | 0 | 89 | 0 | 0 | 0 | -
O=C(Nc1cccc2c1C(=O)NC2=O)c1ccc(S(=O)(=O)N2CCCC2)cc1 | - | 0 | 30.7 | 0 | 35.9 | 0 | 0
CCc1n[nH]c(=S)n1/N=C/c1cc(Br)c(O)c(OC)c1 | 0 | 0 | 0 | 0 | 56 | 0 | 0
CCN(CC(=O)NCCCN1CCOCC1)S(=O)(=O)c1ccc(Cl)cc1 | 0 | 0 | 0 | 0 | 0 | 0 | -
Oc1c(Br)cc(Br)cc1/C=N/Nc1ccc(Cl)nn1 | 0 | 0 | 0 | 0 | 0 | 0 | -
CCC(CC)C(=O)N(C)c1c(C)nc2c(OCC(=O)C(C)(C)C)cccn12 | - | 0 | - | - | - | - | -
Cc1ccccc1NC(=O)COC(=O)CC1CCCC1 | - | 0 | - | 0 | - | 0 | -
O=c1c2ccccc2nc2ccc(NCc3ccco3)nn12 | 0 | 0 | 0 | 0 | 0 | 0 | -
CCCCOC(=O)c1ccc(N=Nc2c(C)c(C#N)c(O)[nH]c2=O)cc1 | -63 | 0 | 0 | 0 | 0 | 0 | -
O=c1c(-c2ccco2)[n+]([O-])c2ccccc2n1OCc1c(F)cccc1F | 0 | 0 | 0 | 0 | 0 | 0 | -
O=C(Nc1ccc2nc(-c3ccco3)c(-c3ccco3)nc2c1)N1CCN(c2ccccn2)CC1 | -30.2 | 0 | 50.8 | 0 | 33.9 | 0 | 0
OC[C@@H]1CN(Cc2ccc(Cl)cc2)C[C@H](n2cnc3c(N4CCCC4)ncnc32)O1 | - | 0 | - | - | - | - | -
Cc1ccc(/C=C/C2=Cc3c(sc(NC(=O)CSc4n[nH]c(N)n4)c3C#N)C(C)(C)C2)o1 | 0 | - | 54 | - | 37 | - | -
CCCCC1=CC2=CC(=O)C(C)(O)C(=O)C2=CO1 (stereo not given) | ? | - | 0 | - | 0 | - | -
CCOn1c(=O)c(-c2ccc(Br)cc2)[n+]([O-])c2ccccc21 | 0 | 0 | 0 | - | 0 | 0 | -
Nc1nnnn1/N=C/c1cc(Cl)ccc1O | 0 | 0 | 0 | 0 | 38 | 0 | 46
Cc1c(NC=C(C#N)C#N)c(=O)n(-c2ccccc2)n1C | 0 | 0 | 85.8 | 0 | 35.0 | 0 | 0
CC1(NC(=O)Cc2c(F)cccc2Cl)CCS(=O)(=O)C1 (stereo not given) | - | 0 | - | 0 | 0 | 0 | -
SMILES | MEX-5 binding | E coli Lon inh | Bcl-xL primary | Keap1 Nrf2 FP | GLD-1 RNA inh | LANA DNA inh | GLD-1 TGE cf
Nc1c(Cl)cc(N=Nc2ccccc2)cc1Cl | - | 0 | - | 0 | - | 0 | -
O=C(C1CCC(=O)N(C2CCCCCC2)C1)N1CCN(c2ccccc2Cl)CC1 (stereo not given) | 0 | 0 | 89 | 0 | 31 | 0 | 0
CCN(CC)c1ccc(C=Nc2cc(C)ccc2C)c(O)c1 | 0 | 0 | 0 | 0 | 0 | 0 | -
CCC1CCc2sc(C(=O)NCC(c3ccc(OC)cc3)N3CCCC3)cc2C1 (stereo not given) | 0 | 0 | 0 | 0 | 49 | 0 | 0
Cn1c(C(=O)NCCN2CCOCC2)cc2c(=O)n(C)c3ccccc3c21 | 0 | 0 | 0 | 0 | 0 | 0 | -
Cc1ccc(-c2cn3cccnc3n2)cc1NC(=O)c1cccs1 | 0 | 0 | 0 | 0 | 31 | 0 | 0
O=C(O)[C@@H]1[C@@H]2C[C@@H]2CN1c1ncccc1[N+](=O)[O-] | 0 | 0 | 47 | 0 | 39 | 0 | 0
CCn1c(COc2ccccc2)nnc1SCC(=O)CC(=O)Nc1ccccc1OC | 0 | 0 | 0 | 0 | 34.7 | 0 | 0
Cc1cc2ccccc2n1CCNC(=O)c1cccs1 | 0 | 0 | 41.6 | 0 | 48.5 | 0 | 0
O=C(CNC(=O)c1cccnc1)N/N=C/c1ccc(O)cc1O | 0 | 0 | 0 | 0 | 32.8 | 0 | 0
COC(=O)c1cc2c(-c3ccccc3)cc3ccccn3c-2c1C(=O)OC | 0 | 0 | 36 | 0 | 31 | 0 | 0
O=C(CNS(=O)(=O)c1ccc([N+](=O)[O-])cc1)N/N=C/c1ccc(O)cc1O | -57 | 0 | 0 | 0 | 0 | 0 | -
Nn1c(SCC(=O)N2CCCC2=O)nnc1-c1cccs1 | 0 | 0 | 0 | 0 | 0 | 0 | -
Cc1c(C(=O)Nc2ccccc2)cn2c(nc3ccccc32)c1C#N | 0 | 0 | 0 | 0 | 0 | 0 | -
c1cc(C(c2nnnn2C2CCCCC2)N2CCN3CCCC3C2)ccn1 (stereo not given) | 0 | 0 | 37.4 | 0 | 0 | 0 | -
CC(C)(C)S(=O)N1Cc2cc(C(=O)NCC(F)(F)F)nc(-c3cccc(-c4cccc(F)c4)c3)c2[C@H]1CCO (stereo not given in full) | - | 0 | - | - | - | - | -
Cc1ccc(NC(=O)c2ccc(NS(=O)(=O)c3ccc4[nH]c(=O)[nH]c4c3)cc2)nc1 | 0 | 0 | 0 | 0 | 0 | 0 | -
CCOc1ccc(S(=O)(=O)Nc2cc(Sc3ncn[nH]3)c3oc(=O)sc3c2)cc1 | -34 | - | 0 | - | 0 | - | -
CC1(C)CC(=O)C=C(c2n[nH]nc2-c2ccc(F)c(F)c2)C1 | - | 0 | - | - | - | - | -
Cc1ccc2[nH]c(=O)c(CN(Cc3cccnc3)Cc3nnnn3CC3CCCO3)cc2c1 (stereo not given) | 0 | 0 | 0 | 0 | 0 | 0 | -
CCC(C)Sc1cccc(-c2nc3ccc(C)cn3c2NC2CCCCC2)c1 (stereo not given) | 0 | 0 | 0 | 0 | 0 | 0 | -
CCCCN(C=O)c1c(CC)nc2c(OCCOc3ccccc3)cccn12 | - | 0 | - | - | - | - | -
O=C(Cc1ccc(-c2ccccc2)cc1)Nc1ncccc1O | 0 | 0 | 0 | 0 | 30.8 | 0 | 0
CCOC(=O)C1CCN(C(=O)c2ccc(S(=O)(=O)Nc3ccccc3OC)cc2)CC1 | - | 0 | 0 | 0 | 0 | 0 | -
CC1(OC(=O)C2CCCC2)C(=O)C=C2C=C3CCCN3C=C2C1=O (stereo not given) | 0 | - | 0 | - | 0 | - | -
CCCc1[nH]nc2c1C1(CCN(C(=O)OCc3ccccc3)CC1)C(C#N)=C(N)O2 | 0 | 0 | 0 | 0 | 0 | 0 | -
